Here are results for 25 compounds from PubChem BioAssay AID1063 (University of Pittsburgh Molecular Library Screening Center, 2008).

Among all 200,000 compounds or so, about 18,000 (9%) were called active. Many of the other results were omitted from the sample, so actives are more common in it than they were. A number with no mark means an inactive call. No stated cut-off is given here; in the data, active means inhibition above about 50%; inactive means the rest.

This assay in a line: antileishmanial activity against promastigotes – primary screen (AID 1063).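 Further: promastigotes grown with compound for 44 hours at 28 °C.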 The note with it: Leishmania major promastigotes, resazurin fluorescence viability; at 10 µM; active compounds read high. In general terms: The colour change of resazurin is a common sign of viable cells or microbes.
For orientation: inhibition means the relative decrease from the control value, in per cent. Turning to `CCC(CC)c1nnc(NC(=O)c2nn(C)c(=O)c3ccccc23)s1`, the inhibition was 8.15%.

For the compound `COc1cccc(-c2nn(-c3ccccc3)cc2/C=C(\C#N)C(=O)NCCCn2ccnc2)c1`, the inhibition was 100% (active).

With `CC(=O)c1ccc2c(c1)c1ccccc1n2CC(C)C`, the inhibition is 9.99%.

Consider `COC(=O)c1cn(-c2ccccc2)nc1-c1cccnc1`, for which the inhibition was 1.77%.

On to `CCOc1ccc(S(=O)(=O)N2CCCCCC2)c2ccccc12`, for which the inhibition is 14%.

On to `CC(Nc1nc(N2CCCC2)nc2ccccc12)c1ccccc1` (stereo not given), for which the inhibition was 100% (active).

Take `Cc1ccc(C)c(NC(=O)CCC(=O)N/N=C2/CC(=O)CC(C)(C)C2)c1`: the inhibition is -2.4%.

Take `Cc1ccc(S(=O)(=O)Cn2nnnc2CN2CCN(Cc3ccc4c(c3)OCO4)CC2)cc1`: the inhibition was 93.4% (active).

For `CCOC(=O)C1CCCN(C(=O)c2sc3nc(C)nc(N4CCOCC4)c3c2C)C1` (stereo not given), the inhibition was -2.76%.

`CCOC(=O)CCCNC(=O)COC(=O)/C=C/c1ccc2c(c1)OCO2`: the inhibition is -1.67%.

As for `Cn1c(=O)c2cc(S(=O)(=O)NCCC(=O)Nc3ccc(F)cc3F)ccc2n(C)c1=O`, the inhibition is 8.04%.

`Cc1ccc(-c2cc(C(F)(F)F)n3nc(C(=O)N4CCCC4)cc3n2)cc1`: the inhibition was 2.83%.

Turning to `Cc1cc(NC(=O)CSc2nnc(Nc3ccccc3F)s2)no1`, the inhibition was 0.51%.

For `CN(C)/C=C/C(=O)c1cnc2sccn2c1=O`, the inhibition is -6.23%.

As for `COc1cc(OC)cc(-c2nc3ccccc3c(=O)n2NC(=O)c2cccnc2Cl)c1`, the inhibition is 46.3%.

On to `COc1ccc(Cl)cc1C(=O)NNC(=S)NC(=O)/C=C/c1ccco1`, for which the inhibition was 18.7%.

On to `COCc1c(N)c(C)nc(Cl)c1C#N`, for which the inhibition was 3.91%.

With `Cc1nc2ccccc2c2oc(C(=O)NCCCN3CCC(C)CC3)cc12`, the inhibition is 24%.

As for `O=C(c1snnc1-c1ccccc1)N1CCOCC1`, the inhibition is -3.05%.

As for `Cc1ccc(-c2noc(CCC(=O)Nc3ccccc3N3CCN(C)CC3)n2)cc1`, the inhibition is 57.9% (active).

As for `CCn1c(SCC(=O)c2ccc3ccccc3c2)nnc1-c1cccs1`, the inhibition was -1.02%.

For the compound `COc1ccc(OC)c(-c2csc(NC(=O)C3=NNC(=O)CC3)n2)c1`, the inhibition is -4.28%.

Take `Cc1ccc(-c2nc(-c3cccnc3)sc2CC(=O)Nc2ccc(C)c(Cl)c2)cc1`: the inhibition is 78.2% (active).

For `COC(=O)/C(NC(C)=O)=C(\C)c1ccc(Cl)cc1`, the inhibition is 0.11%.

For the compound `O=c1nc(N/N=C/c2ccco2)cn[nH]1`, the inhibition was -3.61%.
